Sampled rows, rich in hits. Any-hit rate of the full collection: about 1.5%.
Giardia killer – kills Giardia lamblia. Giardia lamblia trophozoite viability. activity change, % at 7.66 µM, hits read low. 0.15% of 340,000 active. AID 540267; in the data active = activity change below about -80%; inconclusive = between about -30% and that limit;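 note: parasites exposed to compound for two days anaerobically before the ATP read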
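Trophozoites 100 cells/well + cpd; 48 hrs, 37 deg C, anaerobic. ATPLite 1-Step added, 15-30 min RT, luminescence read (ATP-based viability).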
FBPA coupling cs – counter-screen for Giardia aldolase inhibitors: coupling enzyme system. coupling enzyme system counterscreen, AmpLite Red fluorescence. activity change, negative = inhibition, % at 58.2 µM, hits read low. 0.67% of 290,000 active. AID 2472; in the data active = activity change below about -30%
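Counterscreen lacking aldolase: glyceraldehyde-3-phosphate coupling-enzyme reagent preincubated 10 min at RT with compound (at 57.5 uM final), then substrate/coupling system with AmpLite Red added; fluorescence read at 525/598 nm after 20 min RT.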
GALK inh – galactokinase (human) inhibition. Purified GALK, Kinase-Glo residual ATP luminescence. 0.007% of 270,000 active. Potency, µM (series often up to 57.5 µM), for the others: top-dose activity change, negative = inhibition, hits mostly inhibitors; note: potency is the fitted concentration of half-maximal effect
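Luminescence from leftover ATP (Ultra-Glo luciferase/luciferin) served as read-out after a 1 h room-temperature reaction of 5 nM GALK with 35 uM ATP and 100 uM galactose.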
PI4K2A block – inhibitors of human PI4K2A | Q9BTU6 | purified PI4K2A, ADP-Glo luminescence, 1 h; active compounds read low | activity change, negative = inhibition, % at 76.9 µM | 0.13% of 420,000 active; in the data active = activity change below about -50%; inconclusive = mostly about -30% to -49%;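 note: -100% = wells without enzyme as full effect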
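PI4K2A activity was measured by ADP-Glo luminescence: enzyme (4 ug/mL stock) and phosphatidylinositol (1.2 mM stock) in Tris pH 7.5/MgCl2/EGTA/Triton X-100 buffer were reacted with ATP (300 microM stock) for one hour at ambient temperature.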
TrxR1 substrate – is turned over as a substrate by rat TrxR1 | O89049 | purified TrxR1 substrate turnover, NADPH consumption readout | 0.01% of 390,000 active | Potency, µM (titrated, usually from 114 µM), without a hit: at the highest dose activity change, negative = substrate turnover; note: potency is the fitted concentration of half-maximal effect; nearly all actives have a fitted effect of over 50% in size
Target sequence (O89049 whole entry, looked up): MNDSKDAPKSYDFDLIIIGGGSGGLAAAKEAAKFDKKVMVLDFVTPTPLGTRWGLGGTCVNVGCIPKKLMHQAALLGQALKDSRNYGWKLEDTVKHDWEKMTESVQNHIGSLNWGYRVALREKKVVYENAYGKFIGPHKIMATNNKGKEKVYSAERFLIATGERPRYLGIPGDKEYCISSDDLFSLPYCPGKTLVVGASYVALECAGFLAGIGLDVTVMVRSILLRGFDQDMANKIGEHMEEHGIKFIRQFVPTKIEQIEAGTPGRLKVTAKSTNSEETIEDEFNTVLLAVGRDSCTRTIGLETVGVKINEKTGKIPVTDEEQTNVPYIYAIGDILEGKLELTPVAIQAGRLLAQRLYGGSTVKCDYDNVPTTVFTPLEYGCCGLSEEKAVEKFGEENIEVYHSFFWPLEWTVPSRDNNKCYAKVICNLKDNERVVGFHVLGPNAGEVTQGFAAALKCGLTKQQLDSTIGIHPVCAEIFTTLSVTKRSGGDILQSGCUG
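Rat TrxR1, dispensed at 90 nM, was prereduced with 400 uM NADPH (final) for 5 min at ~22 deg C, then incubated with compound 15 min before 400 uM selenite. A first-read NADPH fluorescence drop versus no-compound background flagged substrates.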
TrxR1 inh – inhibitors of rat thioredoxin reductase 1; O89049; recombinant rTrxR1, NADPH fluorescence consumption, selenite substrate; Potency, µM (series often up to 114 µM), for the others: at the top dose activity change, negative = inhibition, hits mostly inhibitors; 1% of 390,000 active; AID 588453; note: potency is the fitted concentration of half-maximal effect; nearly all actives have a fitted effect of over 65% in size
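Rat TrxR1 (90 nM in the dispensed reagent) was pre-reduced with 400 uM NADPH for 5 min at room temperature, then incubated with compound for 15 min. After 400 uM selenite was added, NADPH fluorescence (Ex 340/Em 450 nm) was followed for 8 min.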
Active calls of the source: *; ? = inconclusive; · = no result shown; ! = not confirmed by another sample; [ ] = dose if it differs, or a comment. Unless noted, calls come from the whole dose curve; as a rule, active = well fitted curve in the direction sought with a large enough effect; inconclusive = small, poorly fitted or top-dose-only effect, or another doubt; inactive = no such curve, though single readings can be large; an effect the other way counts as inactive or inconclusive. Unless noted, % is set by controls: 0 for no effect and ±100 for the full control effect.

SMILES | Giardia killer | FBPA coupling cs | GALK inh | PI4K2A block | TrxR1 substrate | TrxR1 inh
Cc1[nH]c2ccccc2c1C(=O)CN1CCC(C)CC1 | 3 | -3 | -1% | 4 | -4% | 35µM*
CCOc1cc(N2CCOCC2)c(OCC)cc1NC1=NCCCCC1 | -5 | -32* | 2% | -4 | 2% | 6%
Cc1ccc(-c2nc(CS(=O)(=O)CC(=O)N3CC(C)CC(C)C3)c(C)o2)cc1 (centres undefined) | 6 | 0 | 1% | -5 | 0%[57.1 µM] | 4µM*
Cc1ccc(C(=O)Nc2nnc(-c3ccco3)o2)cc1 | 0 | -5 | 0% | -8 | -8% | -9%
COc1ccc(NC(=O)c2c(NCc3ccc(C)o3)sc3c2CCCCC3)c(OC)c1 | · | · | · | -20 | -9%[57.1 µM] | 20µM*
C#CCNC(=O)C[C@H]1C[C@@]2(C(=O)OC)C(=C[C@H](COCc3ccccc3)O[C@@H]2C)N(Cc2ccco2)C1=O | · | · | · | -1 | · | ·
Cc1cc2c(cc1S(=O)(=O)NCc1ccc(F)cc1)OCCN2C | · | · | · | 1 | 8%[11.4 µM] | 28%
CCOc1cccc(CNc2ccc(O)cc2)c1OCc1ccc(Cl)cc1 | 7 | -51* | · | ? | -12% | 45µM*
CN=c1scc(-c2cccs2)n1/N=C/c1ccc(O)c(O)c1O | -92* | -16 | 3% | ? | 1% | -19%
Cc1ccc(C(=O)NCc2ccccc2)cc1NC(=O)c1nsc2ccccc12 | · | · | · | -3 | 5%[57.1 µM] | 31%[57.1 µM]
Cc1ccc(CNC(=O)CSc2ccc(-c3ccco3)nn2)cc1 | -12 | 0 | 1% | -2 | -12% | ?
COC1=CC(=O)c2ccccc2C1=O | -16 | · | · | -16 | -6% | ?
O=C(O)c1cccc(N2C(=O)C=CC2=O)c1 | · | · | · | -11 | · | ·
CC1=CC(=NOC(=O)c2cccc([N+](=O)[O-])c2)C=C(C)C1=O | -11 | -15 | 0% | 6 | -1% | 10µM*
CCOC(=O)Cc1csc(NC(=O)c2cccs2)n1 | -13 | 0 | -1% | -84* | -5% | 1%
COc1ccc2c(c1)sc1nc(-c3ccccc3)cn12 | -91* | -19 | 6% | -60* | -7% | 0%
Cc1ccc(Nc2ncnc(N)n2)cc1 | ? | 2 | 0% | -8 | -1% | 7%
CCc1nnc(NS(=O)(=O)c2ccc(NC(=S)NC(=O)/C=C/c3ccc(F)cc3)cc2)s1 | 20 | 0 | -3% | 2 | -13% | 50µM*
Cn1c(N/N=C/c2cc3ccccc3nc2Cl)nc2ccccc21 | -88* | -2 | 2% | 0 | 4%[11.4 µM] | 23%[11.4 µM]
COc1ccc(-c2nc(N)n(S(=O)(=O)c3ccc(C)cc3)n2)cc1 | 10 | 1 | -3% | -3 | -16%[57.1 µM] | 19%[57.1 µM]
O=C(C1COc2ccccc2O1)N1CCN(c2ccc([N+](=O)[O-])cc2)CC1 (centres undefined) | 19 | · | · | 8 | -3% | 1.4µM*
C[C@H](N)C(=O)NCC(=O)N[C@H]1CSSC[C@@H](C(=O)O)NC(=O)[C@H](CO)NC(=O)[C@H]([C@@H](C)O)NC(=O)[C@H](Cc2ccccc2)NC(=O)[C@H]([C@@H](C)O)NC(=O)[C@H](CCCCN)NC(=O)[C@@H](Cc2c[nH]c3ccccc23)NC(=O)[C@H](Cc2ccccc2)NC(=O)[C@H](Cc2ccccc2)NC(=O)[C@H](CC(N)=O)NC(=O)[C@H](CCCCN)NC1=O | · | -2 | · | · | · | ·
Cc1cccc(Sc2c([N+](=O)[O-])ncn2C)c1 | -4 | -11 | · | -5 | -2%[57.1 µM] | ?
COC(=O)CCCC1=CC2=CC(=O)C(C)(OC(=O)c3cccs3)C(=O)C2=CN1CCc1ccccn1 (centres undefined) | -21 | -31*! | -3% | -6 | -5% | -24%
CC(=O)n1cc(N(C(=O)CCl)c2ccc(Cl)cc2)c2ccccc21 | 14 | 0 | -2% | 24 | -3% | 0.71µM*
SMILES | Giardia killer | FBPA coupling cs | GALK inh | PI4K2A block | TrxR1 substrate | TrxR1 inh
CC(=O)N1CCCN(C(=O)C2CCN(c3ncnc4c3sc3cccc(F)c34)CC2)CC1 | · | · | · | 1 | · | ·
O=C(CCC1N=C2c3ccccc3N=C(SCc3ccccc3F)N2C1=O)NCc1ccccc1 (centres undefined) | · | · | · | -5 | 0%[57.1 µM] | 4%[57.1 µM]
CS/C(=C\[N+](=O)[O-])Nc1ccc(F)cc1 | 8 | 3 | 2% | -4 | -24%[57.1 µM] | ?
O=C(NCc1ccco1)c1ccc2c(c1)N(Cc1ccccc1F)C(=O)c1ccccc1S2=O (centres undefined) | · | · | · | 3 | -2% | 28%
O=C1OC(CN(Cc2ccccc2)Cc2ccccc2)CN1N=Cc1ccc([N+](=O)[O-])o1 (centres undefined) | -94* | · | · | -3 | -15% | 56µM*
Cc1[nH]c(SCC(=O)Nc2cc(C(N)=O)cc(C(N)=O)c2)nc1Cc1ccccc1 | -24 | · | · | 16 | 7% | ?
C[C@@H]1C[C@H]2[C@@H]3CCC4=CC(=O)C=C[C@]4(C)[C@@]3(F)[C@@H](O)C[C@]2(C)[C@@]1(O)C(=O)COC(=O)c1ccncc1 | · | · | · | -1 | · | ·
Brc1ccc2c(c1)OCCOCCOc1cc(Br)ccc1OCCOCCOCCO2 | 14 | -1 | 1% | 1 | -3% | -4%
Cc1cc(C(=O)N/N=C/c2ccc([N+](=O)[O-])s2)n[nH]1 | -90* | 3 | -2% | 2 | -15% | ?
CCNc1nc(C#N)nc(Nc2ccccc2)n1 | -2 | · | · | · | -10% | -21%
O=C(NC1CCCCCCC1)c1ccccc1-c1ccccc1 | -17 | -36* | · | 7 | 0% | 10%
O=C(Oc1ccc(-c2cnc3ccccc3n2)cc1)c1ccco1 | 2 | 1 | 15% | -77* | -2% | -10%
COc1cccc(NC(=O)CSc2nc(=O)n(Cc3cccnc3)c3c2CCC3)c1 | · | · | · | 13 | -2%[57.1 µM] | 6%[57.1 µM]
CCC[C@H]1[C@@H](OC(=O)NCc2ccc(OC)c(OC)c2)CC[C@@]23CCCN2C(=O)CCC[C@@H]13 | · | · | · | 1 | · | ·
COc1[nH]c(/N=C/c2ccco2)c(C#N)c1C#N | -23 | · | · | · | 3% | ?
Cc1ccc(NC(=O)c2nc(S(=O)(=O)Cc3ccccc3F)ncc2Cl)cc1C | · | · | · | · | -6% | 3.2µM*
CCSC1=C(C#N)C(c2ccccc2OC)CC(=O)N1 (centres undefined) | 14 | 0 | 1% | -65* | -6% | -9%
Cc1cc(O)cc2c1O[C@](C)(CCC(=O)O)CC2 | · | · | · | · | 0% | -2%
O=C1[C@@H]2C(c3cccnc3)=NO[C@@H]2C(=O)N1c1ccc2ccccc2c1 | -5 | -1 | 1% | 2 | 9%[57.1 µM] | 16µM*
Cc1ccc(-c2cc3nc(-c4ccco4)cc(N4CCN(Cc5ccoc5)CC4)n3n2)cc1 | · | · | · | -7 | · | ·
COC(C/C=C/C(=O)[C@H](C)OCc1ccccc1)OC | 3 | · | · | 17 | -8% | 45µM*
FC(F)(F)c1cc(-c2ccco2)nc(NCc2ccccc2)n1 | 4 | 0 | -2% | 10 | 11% | ?
CCc1nnc(NC(=O)c2ccc(-c3ccc(C(C)=O)cc3)o2)s1 | -27 | · | · | 4 | 8% | 14µM*
CC(=O)N[C@@H]1C[C@@H]2O[C@@H](CO)CC[C@@H]2O[C@@H]1CCc1ccc(C#CC2(O)CCCC2)cc1 | · | · | · | 6 | · | ·
COc1cccc(/C=C/c2ccnc3ccccc23)c1OC | · | · | · | · | 13% | 19%
CC1CCC/C(=C\Nc2ccc(O)cc2)C1=O (centres undefined) | 21 | -38* | 7% | ? | -14% | 20µM*
